Compounds with a hit are over-represented: about 17% of the library has one in this group of screens.
TDP1 cell noCPT = qHTS for Inhibitors of human tyrosyl-DNA phosphodiesterase 1 (TDP1): qHTS in cells in absence of CPT; DT40 Tdp1-/- hTDP1 cells, no CPT, ATP luminescence, 48 h; Potency, µM (highest dose often 46.2 µM), for inactives: top-dose activity change, negative = growth inhibition, actives largely listed as inhibitors; hit rate 15% among 420,000; AID 686978, 2013; also: % is scaled to controls: 0 for no effect and ±100 for the full control effect; nearly all actives have a fitted effect of over 55% in size
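Cells were dispensed at 400 per well, compounds added by pin tool, plates incubated ≥48 hr at 37 °C, then CellTiter-Glo added for 30 min at room temperature before luminescence reading. Line: DT40 Tdp1-/- complemented with hTDP1; camptothecin omitted.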
HT1080-NT tox = qHTS for induction of synthetic lethality in tumor cells producing 2HG: qHTS for the HT-1080-NT fibrosarcoma cell line; HT-1080-NT fibrosarcoma viability, CellTiter-Glo ATP luminescence, 48 h; Potency, µM (highest dose often 46.1 µM), for the others: at the highest dose activity, negative = less viability, most hits filed as cytotoxic; hit rate 1.6% among 360,000;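 also: NT is the 2HG producing partner of a matched IDH1 knockdown line; 0% = DMSO-treated cells and -100% = media-only wells without cells; nearly all actives have a fitted effect of over 55% in size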
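Luminescent CellTiter-Glo readout after 48 hours of compound exposure at 37 degrees C defined viability of HT-1080-NT cells. Activity was normalized to DMSO wells and cell-free media wells; concentration-response curves were fitted and assigned curve classes.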
DT40 TDP1 CPT = qHTS for Inhibitors of human tyrosyl-DNA phosphodiesterase 1 (TDP1): qHTS in cells in presence of CPT; chicken DT40 Tdp1-/-;hTDP1 cells + 20 nM CPT, ATP luminescence, 48 h; Potency, µM (highest dose often 46.2 µM), for the others: at the highest dose activity change, negative = growth inhibition, usual class: inhibitors; hit rate 12% among 420,000; also: % is scaled to controls: 0 for no effect and ±100 for the full control effect; nearly all actives have a fitted effect of over 55% in size
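Cell growth measured by CellTiter-Glo luminescence after a minimum 48 h, 37 C compound exposure with 20 nM CPT in Tdp1-knockout DT40 cells stably expressing hTDP1, seeded 400/well; qHTS titration format.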
TGFb SMAD3 inh = qHTS for Inhibitors of TGF-b. HepG2 CAGA-GFP TGF-b/SMAD3 reporter, GFP fluorescence, 18 h; TGF-beta stimulated, 500 pg/mL final. Potency, µM (series often up to 46.1 µM), for the others: at the top dose activity, negative = inhibition, hits mostly inhibitors. hit rate 1.2% among 410,000; also: % is scaled to controls: 0 for no effect and ±100 for the full control effect; nearly all actives have a fitted effect of over 65% in size
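Using HEPG2 CAGA-GFP reporter cells at 1000 cells/well, we pinned test compounds, stimulated with recombinant TGF-beta (500 pg/mL final) and measured total well GFP after 18 h.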
HT1080 IDH1KD tx = qHTS for induction of synthetic lethality in tumor cells producing 2HG: qHTS for the HT-1080-IDH1KD cell line; HT-1080 IDH1 knockdown viability, ATP luminescence, 48 h; hit rate 2% among 360,000; Potency, µM (series often up to 46.1 µM), for inactives: at the top dose activity, negative = toxicity, hits mostly cytotoxic;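 also: 0% = DMSO wells and -100% = cell-free medium wells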
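CellTiter-Glo luminescence after 48 h compound exposure at 37 degrees C of IDH1-knockdown HT-1080 cells in 5% FBS RPMI. %Activity scaled between DMSO wells and cell-free media wells, with curves fitted and assigned curve classes.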
HepG2 tox = qHTS for Inhibitors of TGF-b: Cytotox Counterscreen; HepG2 CAGA-GFP viability, ATP luminescence, 18 h; Potency, µM (highest dose often 46.1 µM), for the others: top-dose activity change, negative = cytotoxicity, most hits filed as cytotoxic; hit rate 0.76% among 410,000; AID 588856, 2011
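HepG2 CAGA-GFP cells (1000/well, DMEM with 1% FBS) received compound, then TGF-beta at 500 pg/mL final, and were incubated 18 hours at 37 degrees C. Viability was read by CellTiter-Glo luminescence. Media-only wells were set as complete cell-killing and DMSO as no toxicity.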
Active calls of the source: *; ? = inconclusive; · = not tested or not shown; [ ] = remark or other dose. Calls follow the shape of the dose curve; as a rule, active = well fitted curve in the direction sought with a large enough effect; inconclusive = small, poorly fitted or top-dose-only effect, or another doubt; inactive = no such curve, though single readings can be large; an effect the other way counts as inactive or inconclusive. Potency is read from the fitted curve at half-maximal effect.

SMILES	TDP1 cell noCPT	HT1080-NT tox	DT40 TDP1 CPT	TGFb SMAD3 inh	HT1080 IDH1KD tx	HepG2 tox
COc1ccc(/C=C/C(=O)Nc2ccc3nc4n(c(=O)c3c2)CCCC4)cc1OC	-1.5%	?	-8.2%	8.9%	?	-2.2%
O=C(O)c1ccc(NC(=O)[C@H](Cc2ccc(O)cc2)NC(=O)c2ccccc2)cc1	-1.4%	·	-13.7%	·	·	·
COc1cc(CNC2CCCCC2OC)cc(OC)c1OC (configuration not stated)	8.5%	-8.5%	21.9%	7.3%	1.6%	0.3%
CCOC(=O)C1(Cc2cccc(OC)c2)CCN(Cc2cccc(OCC)c2O)CC1	16.4µM*	?	23.1µM*	-29.7%	-12.7%	-37.6%
COc1ccccc1CNCC(O)(c1ccc(F)cc1)c1ccc(F)cc1	13µM*	-17.2%	18.4µM*	?	-12.3%	-48.5%
CC(C)(CNC(=O)c1ccc(-c2ccccc2Cl)o1)N1CCOCC1	?	1.4%	-29.4%	-8.5%	-10.4%	-3.5%
O=C(/C=C/c1ccco1)NC(=S)Nc1cccc(-c2nc3ccccc3s2)c1	5.8µM*	23.1µM*	4.61µM*	4.1%	20.6µM*	-4.1%
Cc1ccc(CCNC(=O)C2CCN(Cc3nc(-c4ccccc4C)oc3C)CC2)cc1	18.4µM*	·	13µM*	-21.4%	·	-22.5%
O=C1c2ccc([N+](=O)[O-])cc2NC(c2ccco2)N1/N=C/c1ccco1 (configuration not stated)	18.4µM*	-9.5%	-26.4%	13.0%	-13.0%	-14.9%
Cc1cccc2cc3c(nc12)SC(=NCC1CCCO1)N(Cc1ccco1)C3 (configuration not stated)	23.1µM*	5.8µM*	?	?	10.3µM*	-82.6%
CCCOc1ccc(C2C(=O)N(C3CCCCCC3)CC(=O)N2Cc2ccc(OC)cc2)cc1OC (configuration not stated)	23.1µM*	·	?	1.5%	·	-14.3%
O=C(/C=C/c1ccco1)NC(=S)Nc1cc(-c2nc3ccccc3s2)ccc1Cl	23.1µM*	?	11.6µM*	21.7%	?	4.7%
CC(C)NS(=O)(=O)c1ccc(OCC(=O)N2CCN(c3ccccc3)CC2)cc1	?	0.1%	-5.3%	0.7%	7.0%	-0.8%
COc1ccc(C(CNC(=O)c2oc3ccc(F)cc3c2C)N2CCCCC2)cc1 (configuration not stated)	?	-10.7%	?	?	-28.3%	-57.8%
CCc1cc(=O)[nH]c(SCc2nc(-c3ccccc3C)no2)n1	?	·	?	?	·	-22.8%
Cc1ccccc1Oc1cc(NC(=O)Cn2cnc([N+](=O)[O-])c2)cc([N+](=O)[O-])c1	?	-12.4%	16.4µM*	?	-21.3%	-19.9%
COc1ccc(CCNC(=O)Cc2c(C)c3cc4c(C)coc4cc3oc2=O)cc1OC	-1.7%	·	8.5%	-4.7%	·	-1.1%
Cc1ccc(-c2nc3ccccc3s2)cc1NC(=S)NC(=O)c1cccc2ccccc12	?	13.3%	?	?	10.5%	-3.0%
Cc1cc(Nc2ccc3c(c2)OCCO3)n2nc(C)nc2n1	-3.3%	8.2%	-16.1%	16.1%	6.2%	0.1%
COc1ccccc1CC(=O)N1CCN(c2ccccc2F)CC1	?	7.3%	-0.7%	-15.9%	10.0%	-3.3%
COC(=O)c1nn(-c2ccccc2)c(Cl)c1/C=N/OCc1ccc(C)cc1	?	-0.9%	-13.8%	4.7%	0.1%	-4.5%
COCc1c(C(=O)N2CCCC(C)C2)cnn1-c1nccc(-c2cc(C)sc2C)n1 (configuration not stated)	-27.2%	·	-6.9%	·	·	·
O=S(=O)(c1ccc2nc(Nc3ccc(F)cc3)ccc2c1)N1CCCC1	-25.9%	·	6.5%	11.3%	·	6.8%
Cc1cc(Nc2ccccc2Cl)c2ccccc2n1	13µM*	-10.4%	23.1µM*	?	-4.1%	-29.3%
COc1ccc(Nc2c3c(nc4c(-c5ccccc5)c(C)nn24)CCC3)cc1	3.8%	16.2%	9.2%	0.0%	9.6%	-0.3%
SMILES	TDP1 cell noCPT	HT1080-NT tox	DT40 TDP1 CPT	TGFb SMAD3 inh	HT1080 IDH1KD tx	HepG2 tox
O=C(Nc1nc(-c2ccc(-c3ccccc3)cc2)cs1)C1=COCCO1	?	?	-23.3%	?	?	-46.3%
NC(Cc1ccc(C(F)(F)F)cc1)c1csc(NC(=O)Nc2ccccc2)n1 (configuration not stated)	?	?	13µM*	?	16.4µM*	15.8µM*
Cc1cc(OCC(=O)Nc2cc(S(=O)(=O)N3CCOCC3)ccc2N2CCCC2)ccc1C(C)C	8.2µM*	7.5%	11.6µM*	0.0%	1.1%	2.1%
Oc1ccc(-c2csc(Nc3ccccn3)n2)c(O)c1	?	?	?	?	?	-22.3%
CCc1ccc2occ(CC(=O)N(Cc3ccccc3)C3CCS(=O)(=O)C3)c2c1 (configuration not stated)	?	·	?	-25.8%	·	-19.5%
CCc1ccccc1NC(=O)Cn1nnc2sc3c(c2c1=O)CCC(C(C)(C)C)C3 (configuration not stated)	14.6µM*	·	16.4µM*	11.2%	·	-5.1%
COc1ccccc1/C=C/C(C)=O	3.7%	5.2%	5.3%	8.5%	10.7%	1.4%
O=C(COC(=O)Cc1n[nH]c(=O)c2ccccc12)Nc1c(Br)cc([N+](=O)[O-])cc1Br	5.5%	-0.7%[9.24 µM]	-20.5%	-7.5%	-1.5%	8.2%
O=C(c1ccco1)N(CCC(c1ccccc1)c1ccco1)Cc1ccccc1 (configuration not stated)	?	-16.5%	?	-23.2%	-1.8%	-5.1%
O=S(=O)(c1ccccc1)N1N=C(c2ccccc2)CC1c1ccccc1F (configuration not stated)	?	-9.5%	16.4µM*	-0.6%	-10.8%	-3.3%
Cc1ccc(NC(=O)CN(C)C(=O)/C=C/c2cccs2)cc1	-13.2%	13.6%	-23.3%	-12.1%	12.2%	3.7%
Cc1ccc(Cl)cc1N1CCN(S(=O)(=O)c2ccc3c(c2)CCCN3C(=O)C2CCC2)CC1	?	·	-4.2%	17.2%	·	8.7%
Cc1nc2cc(C(=O)N3CCc4ccccc43)ccc2n1-c1ccc(F)c(F)c1	?	-2.6%	-21.3%	?	-0.3%	-2.8%
CC(=O)N1N=C(c2ccc(C)cc2)CC1c1cn(-c2ccccc2)nc1-c1cccs1 (configuration not stated)	?	·	16.4µM*	6.2%	·	2.6%

From PubChem
